Pf apPOL inh: Pf-apPOL DNA polymerase inhibition | inhibition, % at 10 µM | Recombinant Pf-apPOL, molecular beacon fluorescence, 1.5 h | 0.25% of 210,000 active | AID 1794808
mHTT-CaM PPI inh: disrupts binding of mutant huntingtin to calmodulin. AlphaScreen His-mHTT/GST-CaM binding, luminescence. inhibition, % at 15 µM. P42858. 3.6% of 190,000 active;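 further: 0% = both proteins with DMSO and 100% = one protein alone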
Starred values were filed as active, the others as inactive; . = not tested or not shown; + = active, no number; ! = not active in a repeat. The full list was thinned out, with hits kept by preference. No stated cut-off is given here; in the data, active means inhibition above about 50%; inactive means the rest.

SMILES	Pf apPOL inh	mHTT-CaM PPI inh
Cc1nn(C)cc1C(=O)N1CCN(c2ccccc2F)CC1	-9	-11
COc1cc(C(CCN2CCN(c3ccccc3)CC2)c2c(OC)cc(OC)c3c(C)cc(=O)oc23)cc(OC)c1OC (stereo not given)	-9	94*
COc1cc(C2CC(c3ccccc3O)=NN2)ccc1O (stereo not given)	3	89*
Cc1cc(NC(=O)c2cc(C)oc2C)n(C)n1	-25	.
Cc1ccc2c(c1)N/C(=C(/C=C(\Cl)[N+](=O)[O-])[N+](=O)[O-])O2	-4	45
Cc1ccc(O)c(NC(=O)c2nn3c(c2Cl)NC(c2cccs2)CC3C(F)(F)F)c1 (stereo not given)	2	55*
COc1ccc([N+](=O)[O-])cc1C(=O)Nc1ccc(Br)cc1C(=O)O	-3	4
COc1cccc(C(=O)Oc2coc(CSc3nccc(C)n3)cc2=O)c1OC	-6	34
O=C(COc1ccc(F)cc1)Nc1ccc2c(c1)CCC(=O)N2	-7	1
Cc1ccc(C(=O)Nc2ccc(S(N)(=O)=O)cc2)cc1Br	-3	-4
NC(=O)c1ccc(Nc2nnc(-c3ccc(O)cc3)c3ccccc23)cc1	-34	21
O=C(NCc1cccnc1)c1cccc(CN2C(=O)C3CCCN3C(=O)c3ccccc32)c1 (stereo not given)	-5	-6
Clc1cc(Cl)cc(Nc2nc(-c3ccccc3)cs2)c1	-5	96*
O=C(CSc1n[nH]c(-c2ccccc2)n1)Nc1ccccc1[N+](=O)[O-]	-1	12
O=[N+]([O-])c1cc(Br)c2nsnc2c1N1CCCCC1	-8	77*!
COc1ccccc1C(NC(=O)C1CCCCC1)c1ccc2cccnc2c1O (stereo not given)	0	100*
O=C(c1ccccc1OCC1CCN(C(=O)C2CCCC2)CC1)N1CCCCC1	2	5
O=C(NCc1ccc(F)cc1F)C1CCc2nc(N3CCCCC3)ncc2C1 (stereo not given)	-4	-11
CCN1C(=O)C2(SCCN2C(C)=O)c2cc(F)ccc21 (stereo not given)	0	40
COc1ccc(-c2cc3nc4c(c(=O)n3[nH]2)CN(C(=O)NCc2ccc(F)cc2)CC4)cc1	10	58*
CC(=O)Nc1cc(C(=O)NCc2ccccc2C)c2ccc(C)nc2c1	5	73*
O=C(Nc1cccc([N+](=O)[O-])c1)c1cnc2n(c1=O)CCS2	4	3
O=S(=O)(Nc1ccccc1)c1cccnc1Nc1ccc(F)cc1	-20	49
Cc1cc(N)nn1Cn1cc(Cl)cn1	.	-1
CCN(Cc1ccccc1)S(=O)(=O)c1ccc(F)c(C(=O)Nc2cc(C)ccc2OC)c1	31	-4
SMILES	Pf apPOL inh	mHTT-CaM PPI inh
CC(=O)N1CCN(C(=O)c2c(C(C)C)nn(-c3ccc(C)cc3)c2C(C)C)CC1	-1	11
Cc1ccc(CNC(=O)CCCn2c(=O)c3sccc3n(Cc3ccc(F)cc3)c2=O)cc1	-3	1
COc1cccc(C2Nc3ccccc3NC3=C2C(=O)CC(c2ccc(Cl)cc2)C3)c1OC (stereo not given)	5	80*
O=[N+]([O-])c1ccccc1-c1ccc(CN2CCN(c3ccccc3F)CC2)o1	-4	23
Cc1c(C#N)sc(-c2ncn[nH]2)c1C	-3	.
Cc1ccc(C2=N/C(=C/c3ccc(N(C)C)cc3)C(=O)O2)cc1	4	2
COc1ccc(C2=N/C(=C\C(Br)=C\c3ccccc3)C(=O)O2)cc1OC	5	12
CC1=NN(c2cccc(Br)c2)C(=O)/C1=C/c1ccc(-c2cccc([N+](=O)[O-])c2)o1	-5	6
COc1cc(/C=C2\SC(=O)N(Cc3ccc(F)cc3)C2=O)c(Br)cc1O	0	75*
O=C(O)c1cc(NC(=O)c2cccc(N3C(=O)CCC3=O)c2)cc(C(=O)O)c1	-1	-5
Clc1cc2c(c3ncccc13)OCN(CCCN1CCOCC1)C2	-12	100*
O=C1C2=C(Nc3ccccc3SC2c2ccc(Br)cc2)c2ccccc21 (stereo not given)	.	70*
CCOc1ccc(Br)cc1C1N2CC3(C)CN1CC(C)(C2)C3O (stereo not given)	-6	16
COc1ccc(OC)c(/C=C2\N=C(c3ccc(Cl)c([N+](=O)[O-])c3)OC2=O)c1	-3	68*
COc1ccc(-c2c3c(=O)n(C)c(=O)n(C)c3cn2Cc2ccccc2)cc1	24	25
O=C(CSc1nccn1-c1cccc(Cl)c1)Nc1ccccc1F	4	32
COc1ccccc1NC(=O)N1CCN(c2ccccc2OC)CC1	-30	-1
N#C/C(=C\c1c[nH]c2ccccc12)C(=O)Nc1cc([N+](=O)[O-])ccc1Cl	-4	7
CCC(C)NC(=O)C1c2cc(OC)c(OC)cc2C(=O)N(C)C1c1ccc(SC)cc1 (stereo not given)	-16	35
COc1cc(C2C(C#N)=C(N)Oc3n[nH]c(-c4ccc(Br)cc4)c32)cc(OC)c1O (stereo not given)	-8	87*
CCOc1ccccc1Nc1cc(C)nc2c(C)cccc12	-2	-8
Cc1cc(C)c(O)c(N=Cc2cccc([N+](=O)[O-])c2O)c1	-1	26
CN1CCCc2cc(CCNC(=O)C34CC5CC(CC(C5)C3)C4)ccc21	1	53*
COCc1cc(CN2CCCC2)c(O)c2ncccc12	3	100*
CCOc1ccc(C2CC(c3ccccc3Cl)n3ncnc3N2)cc1Cl (stereo not given)	-4	27
SMILES	Pf apPOL inh	mHTT-CaM PPI inh
Cc1cc(=O)[nH]c(-n2nc(-c3ccccc3)cc2NC(=O)CCSc2ccccc2)n1	-10	-13
O=C(NC1CCCCC1)c1nn2c(c1Cl)NC(c1cccs1)CC2C(F)(F)F (stereo not given)	-42	17
O=C(Nc1nnc(CCS(=O)(=O)c2ccc(Cl)cc2)s1)c1ccc(Cl)cc1	2	2
CCC1CN(C(=O)NCCC(C)C)c2ccccc2O1 (stereo not given)	0	-21
O=C(COc1ccccc1)N1N=C(c2ccc(Br)cc2)CC1(O)C(F)(F)F (stereo not given)	-4	28
CN1C(=O)c2cccnc2Sc2cc(NC(=O)c3ccc(F)c(F)c3)ccc21	-3	20
Cc1cccc(N(C)C(=O)CN(C)S(=O)(=O)c2ccc3[nH]c4c(c3c2)CCCC4)c1	-4	62*
COc1cc(/C=C2\C(=O)NN(c3ccccc3)C2=O)cc(Cl)c1OC	-1	28
Nc1ncnc(Sc2nc3ccccc3o2)c1[N+](=O)[O-]	2	75*
Cc1nc2nc(SCC(=O)N3CCC(C)CC3)nn2c(C)c1Cc1cccc(Cl)c1	-7	29
N#CCc1nn(-c2ccccc2)c(N)c1C#N	0	4
O=C1c2ccccc2-c2onc3c(N4CCOCC4)cc(Nc4ccc(F)cc4)c1c23	-1	63*
COc1ccc(N2C(=O)c3ccc(Oc4ccc(N)cc4)cc3C2=O)cc1OC	2	5
COc1ccc(Nc2ncc3c(n2)CCN(Cc2cc(OC)c(OC)cc2OC)C3)cc1	-4	14
Cc1cc(C)c2cc(C(=O)Nc3ccccc3SCc3cccc(Cl)c3F)[nH]c2c1	-6	.
COC(=O)C1CN(CCc2ccccc2)CCS(=O)(=O)N1Cc1ccc(Cl)cc1 (stereo not given)	-4	71*
Fc1ccc(C2Oc3ccccc3C3=C2C(c2cccs2)n2ncnc2N3)cc1 (stereo not given)	-3	61*

From PubChem BioAssay
